Pf growth 48h: P. falciparum growth inhibition at 48 hours (one generation); P. falciparum luciferase growth in erythrocytes, 48 h; Potency, µM (top dose mostly 28.7 µM), for inactives: at the highest dose activity change, negative = inhibition, usual class: inhibitors; hit rate 5.9% among 310,000; AID 504832; further: potency means the concentration at half of the fitted maximal effect; on the % scale 0 is the no-effect control and ±100 the full control effect
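Luciferase-expressing parasites in RBCs, 2% Hct / 0.1% parasitemia final; RPMI 1640 + 0.5% Albumax; 37 C, 5% CO2, one generation; luminescence read-out, lower signal = inhibition.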
AMA1 RON2 block: inhibitors of Plasmodium falciparum AMA1-RON2 interaction | hit rate 0.2% among 360,000 | AlphaScreen AMA1-biotinylated RON2 peptide binding | Potency, µM (highest dose often 58.2 µM), inactives show at the highest dose activity change, negative = inhibition, actives largely listed as inhibitors | AID 720542;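 further: potency means the concentration at half of the fitted maximal effect; 0% = vehicle wells and -100% = peptide control; nearly all actives have a fitted effect of over 45% in size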
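AMA1 (3D7) with his tag at 25 nM final met compounds first, then biotinylated RON2 peptide at 25 nM; detection used donor plus acceptor beads, 10 µg/mL apiece, read by AlphaScreen after 30 min at room temperature.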
Pf growth 96h: P. falciparum growth inhibition at 96 hours; AID 504834; P. falciparum luciferase reporter growth, 96 h; hit rate 6.9% among 320,000; Potency, µM (titrated, usually from 28.7 µM), for inactives: at the highest dose activity change, negative = inhibition, actives largely listed as inhibitors; further: potency means the concentration at half of the fitted maximal effect; on the % scale 0 is the no-effect control and ±100 the full control effect
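Delayed-death screen, second-generation endpoint: infected erythrocytes, 2% hematocrit, 0.05% parasitemia final; 96 hours at 37 C, 5% CO2; luciferase detection reagent; luminescence decrease equals reduced growth.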
SARS PLP yeast: SARS-CoV PLP inhibition in yeast; Potency, µM (titrated, usually from 32.9 µM), for inactives: top-dose activity, positive = growth rescue, most hits filed as activators; S. cerevisiae expressing SARS-CoV PLpro, growth rescue; AID 485353; hit rate 0.19% among 330,000; calls by dose curve; further: potency means the concentration at half of the fitted maximal effect; 0% is about no effect; nearly all actives have a fitted effect of over 55% in size
Shiga toxin inh: blocks Shiga toxin action in Vero cells; Vero cells, Shiga toxin protein synthesis inhibition reporter; inhibition, % at 38.7 µM; hit rate 9.2% among 290,000; in the data active means inhibition mostly above about 28%, no sharp cut-off; inactive means mostly below about 43%; further: 0% is about no effect
Cycloheximide cs: counter-screen for Shiga toxin inhibitors: cycloheximide protein synthesis inhibition. AID 2314. max response, %. hit rate 12% among 300,000. cell reporter, cycloheximide protein synthesis inhibition counterscreen; in the data active means max response mostly above about 13%, no sharp cut-off; inactive means mostly below about 14%; further: read at 38.3 µM for the half of the compounds with a filed dose; 0% is about no effect
Starred values were filed as active, the others as inactive; ? = inconclusive; · = no result given; [ ] = remark or other dose. Shown are actives, neighbours in structure and some others; about 19% of the full set was active somewhere. Unless noted, the call rests on the fitted dose curve; in most records, active means well fitted curve in the direction sought with a large enough effect; inconclusive means small, poorly fitted or top-dose-only effect, or another doubt; inactive means no such curve, though single readings can be large; an effect the other way counts as inactive or inconclusive.

SMILES | Pf growth 48h | AMA1 RON2 block | Pf growth 96h | SARS PLP yeast | Shiga toxin inh | Cycloheximide cs
Cc1cc(C(=O)NCc2nc(-c3ccccc3)no2)ccc1[N+](=O)[O-] | -2% | -5% | 5% | -1% | 24 | -2
COc1ccc(C)cc1Nc1n[n+](C)c(-c2ccc(O)cc2O)s1 | ? | 34% | ? | -6% | -8 | 3
Cc1cc(N(C)Cc2ccccc2)nc(-c2ccccc2)n1 | 0% | 8% | 9% | 6% | 50 | 15
Cc1c(CCOC(=O)C23CC4CC(CC(C4)C2)C3)sc[n+]1Cc1ccccc1 | 3.3µM* | 8% | 46% | -16% | -2 | 1
COC(=O)c1ccccc1OCC(=O)NC1CCCCC1 | 19% | 16% | · | -8% | 132* | 27*
COc1ccc(C2/C=C\CN(C(=O)c3ccc(C)cc3)[C@H](Cc3ccccc3)C(=O)N2Cc2ccc(F)cc2)cc1 (stereo not given in full) | 4.1µM* | -3% | 4.1µM* | -3% | 1 | -2
CC1CCCN(C(=O)COC(=O)c2ccc3[nH]c4c(c3c2)CCCC4)C1 (stereo not given) | 37% | -7% | 16% | -5% | · | ·
COc1ccc(NC(=O)CSc2nnc(CNC(=O)COc3ccc(Cl)cc3)o2)c(OC)c1 | 13µM* | -13% | 9.3µM* | 7% | -5 | -3
Cc1c(C(=O)N2CCCCC2)c(S(=O)(=O)NCCc2ccc(Cl)cc2)c(C)n1C | 4% | -7% | 12% | -2% | -2 | 13
CCOC(=O)CNC(=O)Cn1c(C)cc2ccccc2c1=O | 0% | 2% | 13% | 0% | -4 | -3
CC[C@H](C)[C@H](NC(=O)[C@H](C)NC(=O)[C@@H](N)C(C)C)C(=O)N[C@H](C(=O)N[C@H](C(=O)N[C@@H](CC(C)C)C(=O)N[C@H](C(=O)N[C@@H](CCCCN)C(=O)O)C(C)C)C(C)C)[C@@H](C)O | · | · | · | · | -6 | -2
COc1ccc2nc(SCc3cccc(C)c3)nc(C)c2c1 | 134% | 112% | ? | ? | 62* | 27*
CC(=C/c1ccccc1)/C=N/NC(=O)c1cnccn1 | · | 13% | 29% | -7% | 51* | 30*
CC(C)c1ccc(NC(=O)c2ccccc2NC(=O)C2CC=CCC2C(=O)O)cc1 (stereo not given) | 3% | -4% | -4% | 2% | 60* | 33*
Cc1ccc2[nH]c(C(=O)N3CCN(C(c4ccccc4)c4ccccc4)CC3)cc2c1 | 2.6µM* | -15% | ? | -4% | -19 | -2
O=S(=O)(NCc1ccco1)c1ccc2c(c1)Cc1ccccc1-2 | ? | -7% | 63% | -1% | 41* | 48*
C#Cc1ccc([C@@H]2C=C(C(=O)OCC=C)O[C@H](OCc3ccc(CO)cc3)C2)cc1 | ? | 3% | ? | -2% | 23* | 31*
Cc1ccc2nc(-c3ccc(NC(=O)C4CCCO4)cc3)[nH]c2c1 (stereo not given) | · | -3% | -74% | -14% | 44 | 55*
Cc1ccc(F)cc1NC(=O)COC(=O)C1CCN(c2ccc(C(F)(F)F)cn2)CC1 | 38% | 12% | 50% | -21% | · | ·
COC(=O)c1cc2sc(Cl)cc2n1CC(=O)Nc1cccc(SC)c1 | 6% | -5% | 0% | 3% | 47 | 4
CCc1ccccc1NC(=O)C1=CN2CCS(=O)(=O)N=C2C=C1 | 44% | -3% | 11% | 2% | · | ·
CC(=O)NC12CC3CC(C1)CC(C(=O)N1CCN(c4ncccn4)CC1)(C3)C2 | · | -5% | · | · | · | ·
Cc1nn(C(C)C(=O)NC2CCCCCC2)c(=O)c2nn(-c3ccccc3)c(C)c12 (stereo not given) | -11% | -8% | 12µM* | -7% | 38 | 20
Clc1ccc(N2CCOCC2)nn1 | 8% | 15% | ? | 3% | 42 | 0
COc1ccc(C(CNC(=O)C(C)(C)Oc2ccc(Cl)cc2)N2CCOCC2)cc1 (stereo not given) | · | 44% | · | · | · | ·
SMILES | Pf growth 48h | AMA1 RON2 block | Pf growth 96h | SARS PLP yeast | Shiga toxin inh | Cycloheximide cs
CC(C)[C@H](NC(=O)OC(C)(C)C)c1cc(C(=O)N[C@@H](C)c2ccccc2)c(N)s1 | · | 21% | · | · | · | ·
O=C(N/N=C/C=C/c1ccc2c(c1)OCO2)C(O)c1ccccc1 (stereo not given) | 2% | 23% | 25% | 0% | 47* | 11
Cc1ccc2c(c1)N(C(=O)CSc1nncn1C)C(C)(C)c1ssc(=S)c1-2 | ? | ? | · | -3% | -4 | -1
CC(=O)Nc1ccc(/C(C)=N/NC(=O)c2ccccc2Cl)cc1 | 15% | 9% | -29% | 2% | 50* | 29*
CC(COc1ccc(/C=C/c2ccccc2)cc1)[N+](C)(C)C (stereo not given) | 1.3µM* | -10% | 0.93µM* | · | · | ·
O=C1CCc2cc(S(=O)(=O)N3CCCCC3)cc3c2N1CC3 | ? | -8% | ? | 1% | · | ·
O=C(NCc1ccccc1)c1ccc(S(=O)(=O)NCc2ccco2)cc1 | 11% | 0% | -12% | 3% | 53* | 38*
CCCn1c(SCC(=O)N(C)CC(=O)Nc2ccc(C)cc2)n[nH]c1=O | -21% | 3% | ? | 1% | · | ·
CC1=C(C(=O)Nc2ccccc2C)C(c2ccc(C)o2)NC(=S)N1 (stereo not given) | 19% | 16%[2.32 µM] | 7% | -3% | -4 | -3
CN(C)CCCNc1nc(-c2ccc(Cl)cc2)nc2ccccc12 | 10µM* | 3% | 63% | 4% | -2 | 1
Nc1nc(N)c(Br)c(Nc2ccc(Cl)c(Cl)c2)n1 | · | -2% | · | · | · | ·
N#CC(C#N)=C1NC2(CCCCC2)Cc2ccccc21 | -16% | -11% | -4% | -2% | 1 | -2
C=CCOc1ccc(CNc2ccc3[nH]c(=O)[nH]c3c2)cc1 | ? | -26% | ? | 0% | 22 | 1
Cc1nnc(SCC(=O)Nc2cc(C(C)(C)C)nn2-c2ccccc2)s1 | -6% | -12% | 0% | 13% | -12 | -4
c1ccc2sc(SSc3nc4ccccc4s3)nc2c1 | 19% | · | -3% | · | · | ·
COC(=O)c1cccc(NC(=S)N2CCN(c3ccccc3F)CC2)c1 | 30% | 4% | 40% | 1% | -4 | -4
CSc1nc2ccc(S(=O)(=O)N(C)C)cc2s1 | · | -3% | 12µM* | 10% | -4 | 8
COc1cccc(C(=O)CN2C(=O)C(C)(C)Oc3ccc(C(=O)N4CCOCC4)cc32)c1 | -14% | -10% | 0% | 2% | -4 | -2
CSCCC(NC(=O)C12CC3CC(CC(C3)C1)C2)C(=O)OCC(=O)c1ccc(C)cc1 (stereo not given) | -4% | 0% | 0.33µM* | 5% | -9 | -2
COc1ccccc1NC(=O)c1ccccc1Nc1ccccc1 | 5.2µM* | -5% | ? | -7% | 21 | -1
COC(=O)C[C@@H]1C=C[C@H](NC(=O)Nc2cc(F)ccc2F)[C@@H](CO)O1 | · | 0% | · | · | · | ·
Cc1ccc(C(=O)Nc2nc3ccc(S(C)(=O)=O)cc3s2)o1 | 233% | 4% | 356% | -22% | 44* | 34*
O=C(CSc1nnc(-c2ccc(Cl)cc2)o1)N1CCOCC1 | 89% | -8% | 2% | 7% | 81* | 53*

Assay outcomes from PubChem BioAssay.
